Screening results deposited in PubChem by National Center for Advancing Translational Sciences (NCATS).
DT40 TDP1 no CPT – qHTS for Inhibitors of human tyrosyl-DNA phosphodiesterase 1 (TDP1): qHTS in cells in absence of CPT; DT40 Tdp1-/- hTDP1 cells, no CPT, ATP luminescence, 48 h; Potency, µM (series often up to 46.2 µM), most hits filed as inhibitors; hit rate 15% among 420,000; AID 686978, 2013; also: nearly all actives have a fitted effect of over 55% in size
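Compound effects on proliferation are scored in DT40 Tdp1-/-;hTDP1 cells in the absence of CPT. ATP levels (CellTiter-Glo luminescence) are recorded after a ≥48 hr, 37 °C incubation.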
HepG2 viability – kills HepG2 cells in TGF-b inhibitor counter-screen; HepG2 CAGA-GFP viability, ATP luminescence, 18 h; Potency, µM (doses to about 46.1 µM), most hits filed as cytotoxic; hit rate 0.76% among 410,000; AID 588856
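CellTiter-Glo luminescence gave cytotoxicity after 18 hours at 37 degrees C. The cells were HepG2 CAGA-GFP in 1% FBS DMEM, stimulated with 500 pg/mL TGF-beta after compound addition. %Activity was normalised to no-cell wells (complete cell-killing) and DMSO (no toxicity), and curves were fitted and classified.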
ATXN viability – cell viability loss in ATXN counter-screen; S2 cells (HEK-293 line with an ATXN2-luciferase reporter) viability, CellTiter-Fluor protease fluorescence, 24 h; Potency, µM (titrated, usually from 56.7 µM), hits mostly cytotoxic; hit rate 0.49% among 400,000; AID 651635; also: nearly all actives have a fitted effect of over 40% in size
TDP1 cell CPT – DT40-hTDP1 cell growth loss with CPT. chicken DT40 Tdp1-/-;hTDP1 cells + 20 nM CPT, ATP luminescence, 48 h. Potency, µM (titrated, usually from 46.2 µM), most hits filed as inhibitors. hit rate 12% among 420,000. AID 686979; also: nearly all actives have a fitted effect of over 55% in size
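Cell growth measured by CellTiter-Glo luminescence after a minimum 48 h, 37 C compound exposure with 20 nM CPT in Tdp1-knockout DT40 cells stably expressing hTDP1, seeded 400/well; qHTS titration format.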
TGFb SMAD3 inh – inhibitors of TGF-b signaling. HepG2 CAGA-GFP TGF-b/SMAD3 reporter, GFP fluorescence, 18 h; TGF-beta stimulated, 500 pg/mL final. Potency, µM (highest dose often 46.1 µM), most hits filed as inhibitors. hit rate 1.2% among 410,000; also: nearly all actives have a fitted effect of over 65% in size
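Per well, imaged GFP fluorescence of HEPG2 CAGA-GFP cells gives the signal; cells get compound, then TGF-beta (500 pg/mL final), 18 h at 37 degrees C; %Activity versus -TGF-beta and +DMSO controls.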
ATXN2 expr inh – ATXN2 expression inhibition. HEK-293 ATXN2-luciferase reporter, luminescence, 24 h. Potency, µM (titrated, usually from 57 µM), actives largely listed as inhibitors. hit rate 0.72% among 360,000; also: nearly all actives have a fitted effect of over 55% in size
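qHTS (up to 57 uM final) was run with 24 h compound exposure of reporter cells at 37 °C. Each well was multiplexed: SteadyGlo luminescence measured ATXN2-luciferase expression after a fluorogenic Gly-Phe-AFC viability readout (25 uM final).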
Numbers stand for hits; n = inactive; u = inconclusive; x = no result shown; ! = not confirmed by another sample. This is a sample that favours compounds with a hit; in the whole collection about 17% have one here. Calls follow the shape of the dose curve; as a rule, active = well fitted curve in the direction sought with a large enough effect; inconclusive = small, poorly fitted or top-dose-only effect, or another doubt; inactive = no such curve, though single readings can be large; an effect the other way counts as inactive or inconclusive.

SMILES | DT40 TDP1 no CPT | HepG2 viability | ATXN viability | TDP1 cell CPT | TGFb SMAD3 inh | ATXN2 expr inh
CCN(CC)CCCNC(=O)CSc1nc(-c2ccc(OC)cc2)cc(C(F)(F)F)n1 | u | n | n | u | n | n
COc1ccnc2[nH]cc(C(=O)C(=O)N3CCN(C(=O)c4ccccc4)C[C@@H]3C)c12 | x | x | x | x | x | n
COc1ccc(C(=O)NNC(=O)CSc2nnc(COc3ccccc3OC)n2C)cc1 | n | n | n | n | n | n
N#CCc1c(C#N)c(N)nc(N2CCN(Cc3ccc4c(c3)OCO4)CC2)c1C#N | 12µM | n | n | u | n | n
COc1ccc(C(=O)NCC(c2cccnc2)N2CCN(c3ccccc3)CC2)cc1OC (centres undefined) | n | n | n | u | n | n
Cc1ccccc1OCC(=O)NCCc1nc2ccccc2[nH]1 | u | n | n | n | n | n
O=C(NC1CCCCCCC1)C1c2ccccc2C(=O)N1Cc1cccs1 (centres undefined) | u | n | n | 13µM | n | n
CCN(C(=O)CSc1ccc(S(=O)(=O)N2CCOCC2)cn1)c1ccccc1 | 16.4µM | n | n | u | n | x
O=C(NCc1cccc(C(F)(F)F)c1)C1C(=O)Nc2ccccc2C(=O)N1C1CCCC1 (centres undefined) | n | x | x | u | x | x
COc1ccc(CNC(=O)O[C@H]2C[C@@H]3C(=O)N(c4ccccc4)C(=O)[C@@H]3[C@@H]3CN(S(=O)(=O)c4ccc(C)cc4)C[C@]23O)cc1OC | n | n | n | n | n | n
CCCCc1c(-c2ccccc2OC)ncn1Cc1ccc(Cl)cc1 | 11.6µM | x | u | 13µM | x | u
COc1ccc(C(=O)Nc2cc(-c3nc4ccccc4s3)ccc2OC)cc1 | 5.2µM | n | n | 3.3µM | n | n
O=C(NCCCc1nc2ccccc2n1Cc1cccc(Cl)c1)c1ccco1 | 23µM | n | x | 16µM | n | x
CCN(C(=O)Cn1ccc(C(F)(F)F)n1)c1c(N)n(Cc2ccccc2)c(=O)[nH]c1=O | n | n | n | n | u | n
CCOC(=O)c1ccc(N2C(=O)c3n[nH]c(-c4cccs4)c3C2c2ccc(OCC)cc2)cc1 (centres undefined) | 12µM | n | u | 29µM | 1.6µM | u
O=c1c(O)c(-c2cc(O)c(O)c(O)c2)oc2cc(O)cc(O)c12 | 18.4µM | n | u | 11.2µM! | n | n
CCN(CC)CCCn1c2c(c(SCC(=O)Nc3nc4ccccc4s3)nc1=O)CCC2 | u | n | n | n | u | n
CN(Cc1cccs1)c1ncnc2sccc12 | 16µM | n | n | u | n | n
COc1ccc(-c2cc(C(=O)Oc3ccc([N+](=O)[O-])cc3)c3ccccc3n2)cc1 | u | n | n | u | n | n
CC(=O)NCCn1c(SCc2ccc(C)cc2C)nc2ccccc2c1=O | 8.2µM | n | n | 10µM | n | n
Cc1ccc2nc(-c3cccc(Cl)c3)c(Cc3ccccc3)n2c1 | 16.4µM | x | u | 20.6µM | x | u
CCCN1C[C@@H](C)[C@@H](OC)CN(C)C(=O)c2ccc(NC(=O)c3cccc(F)c3)cc2OC[C@H]1C | n | x | x | n | x | x
Cc1ccc2sc(NC(=O)CN3C(=O)c4ccccc4C3=O)nc2c1C | n | n | n | n | n | n
CC(NC(=O)Cn1ccsc1=N)C12CC3CC(CC(C3)C1)C2 (centres undefined) | 23µM | n | n | 16µM | n | n
COCCn1cc(C(=O)NCCN(C)C)c2c3ccccc3n(C)c2c1=O | u | n | n | n | n | x
COc1cc(OC)nc(Oc2cc(C=O)ccc2OC)n1 | n | n | n | n | n | n
CCOC(=O)/C=C/c1ccc2c(c1)S(=O)(=O)N(Cc1ccc(OC)cc1)[C@H]2CC(=O)OCC | 13µM | n | n | 21µM | n | n
O=C(Nc1cccc(C(=O)N2CCOCC2)c1)c1ccc([N+](=O)[O-])cc1 | n | n | n | n | n | n
